A short description of experiment [1]: Nuclear factor erythroid 2-related factor 2/antioxidant responsive element (Nrf2/ARE) small molecule agonists: qHTS cell viability counter screen in human keratinocytes (AID 1919968; active means well fitted curve in the direction sought with a large enough effect in the repeat runs; an effect the other way counts as inactive or inconclusive; further: nearly all actives have a fitted effect of over 55% in size). Put shortly: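 HaCaT ARE reporter line, 1,500 cells/well; 5 h settle, 37 C/5% CO2; cpd in DMSO pinned; 23 h exposure; CellTiter-Fluor, 1 h; fluorescence.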
(In qHTS, concentration-response curves come from the screen itself.)

The nature of experiment [2]: Nuclear factor erythroid 2-related factor 2/antioxidant responsive element (Nrf2/ARE) small molecule agonists: luciferase reporter gene qHTS assay in human keratinocytes (AID 1919969). Further: nearly all actives have a fitted effect of over 35% in size. Further: potency means the concentration at half of the fitted maximal effect. In general terms: Reporter assays use an easily measured gene product as a stand-in for the process of interest.
The target of experiment [3] is Gonadotropin-releasing hormone receptor (Homo sapiens) (UniProt P30968). The experiment can be described thus: Human gonadotropin-releasing hormone receptor (GnRHR) small molecule agonists, calcium flux assay in GnRHR-HEK293 cells (AID 1920063). Further: nearly all actives have a fitted effect of over 35% in size. Put shortly: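 GnRHR-HEK293, 1500 cells/well, 18 h 37 C/5% CO2; Ca dye 1 h 37 C; cpd pinned (DMSO), agonist mode; kinetic FL 480/540, 3 min, 1 s reads; 15 conc, n=3.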
Chain of Gonadotropin-releasing hormone receptor (Homo sapiens) (P30968 whole entry, looked up): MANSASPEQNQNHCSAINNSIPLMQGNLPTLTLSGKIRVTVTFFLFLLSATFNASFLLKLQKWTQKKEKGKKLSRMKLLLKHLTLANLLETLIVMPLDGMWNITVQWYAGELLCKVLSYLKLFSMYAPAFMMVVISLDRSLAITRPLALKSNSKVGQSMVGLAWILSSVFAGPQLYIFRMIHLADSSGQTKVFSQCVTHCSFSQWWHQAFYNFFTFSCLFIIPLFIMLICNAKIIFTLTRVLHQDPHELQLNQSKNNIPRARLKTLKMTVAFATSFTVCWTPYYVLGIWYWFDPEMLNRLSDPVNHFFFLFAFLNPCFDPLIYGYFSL

The target in experiment [4] is KiSS-1 receptor (Homo sapiens) (UniProt Q969F8). The experiment is described as follows: Human kisspeptin (KISS1R) small molecule agonists, calcium flux assay in KISS1R-HEK293 cells (AID 1920064; active means well fitted curve in the direction sought with a large enough effect in the repeat runs; an effect the other way counts as inactive or inconclusive). Put shortly: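 Stable human KISS1R HEK293 line; 18 h plating, 37 C/5% CO2; calcium dye 1 h 37 C; compound pin transfer; kinetic fluorescence Ex/Em 480/540, 3 min.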
Chain of KiSS-1 receptor (Homo sapiens) (Q969F8 whole entry, looked up): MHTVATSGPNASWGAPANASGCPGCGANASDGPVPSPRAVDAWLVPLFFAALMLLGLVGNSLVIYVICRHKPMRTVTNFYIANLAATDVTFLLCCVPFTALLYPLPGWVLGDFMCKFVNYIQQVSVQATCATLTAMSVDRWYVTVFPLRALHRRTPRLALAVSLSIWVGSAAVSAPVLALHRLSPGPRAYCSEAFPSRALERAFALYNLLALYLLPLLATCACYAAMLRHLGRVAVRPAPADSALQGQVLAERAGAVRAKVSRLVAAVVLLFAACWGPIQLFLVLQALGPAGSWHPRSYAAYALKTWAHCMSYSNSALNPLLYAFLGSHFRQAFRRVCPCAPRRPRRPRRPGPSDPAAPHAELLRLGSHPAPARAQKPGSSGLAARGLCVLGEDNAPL
On the technique in general: Calcium flux is commonly read through the fluorescence of an indicator in the cells.

The nature of experiment [5]: G protein-coupled receptor (GPCR) small molecule agonists, calcium flux assay: HEK293 wild type cell line counter screen (AID 1920065). The method in brief:
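Kinetic fluorescence at Ex/Em 480/540, recorded every second over 3 min, served as the read-out after compound addition. Each compound was tested at 15 concentrations in triplicate on cells pre-loaded with calcium dye for 1 h.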

A short description of experiment [6]: p53 small molecule agonists, cell-based qHTS assay with human liver microsomes (AID 1963577). The method in brief: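 Fluorescence of the beta-lactamase reporter in p53RE-bla cells, detected with LiveBLAzer substrate (2 h, room temperature, dark), served as the read-out after 16 h compound exposure at 37 C with human liver microsomes and NADPH, each 0.5 mg/mL final.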

The nature of experiment [7]: p53 small molecule agonists, cell-based qHTS assay with rat liver microsomes (AID 1963578). Put shortly:
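Cells carrying a p53 response element–beta-lactamase reporter were plated and rested 5 h, then dosed with compound in DMSO plus rat liver microsomes and NADPH, each at 0.5 mg/mL final. After 16 h at 37 C, LiveBLAzer substrate was added for 2 h.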

Experiment [8] in a line: p53 small molecule agonists, cell-based qHTS assay with human liver microsomes: qHTS cell viability counter screen (AID 1963579). Further: nearly all actives have a fitted effect of over 45% in size. The method in brief: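 Cytotoxicity counter screen: p53RE-bla, 4,000 cells/well; 5 h settle, 37 C/5% CO2; cpd + HLM 0.5 mg/mL + NADPH 0.5 mg/mL (final); 16 h, 37 C; CellTiter-Glo, 30 min RT, luminescence.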
The nature of experiment [9]: p53 small molecule agonists, cell-based qHTS assay with rat liver microsomes: qHTS cell viability counter screen (AID 1963580). Further: nearly all actives have a fitted effect of over 45% in size. Put shortly: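 p53RE-bla HCT-116 cells (4,000/well) rested 5 h at 37 C, then given Tox21 compounds in DMSO with rat liver microsomes (0.5 mg/mL final) plus NADPH (0.5 mg/mL final) for 16 h at 37 C. Viability read by CellTiter-Glo luminescence after 30 min at room temperature.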

Experiment [10] is described as follows: p53 small molecule agonists, cell-based qHTS assay: qHTS cell viability counter screen (AID 1963581). Further: nearly all actives have a fitted effect of over 45% in size. Put shortly: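 HCT-116 p53RE-bla cells, 4,000/well, plated 5 h before compound pin transfer; 16 h at 37 C; bla substrate 2 h RT; then CellTiter-Glo, 30 min RT, luminescence.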
Experiment [11] is described as follows: p53 small molecule agonists, cell-based qHTS assay (AID 1963582; active means well fitted activation curve with a large enough effect in the signal ratio in the repeat runs, not every such curve was filed as active; the % refers to the signal ratio). Put shortly: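 Reporter line: p53RE-bla. Pre-incubation 5 h, 37 C, 5% CO2; compound (DMSO, pin tool) 16 h, 37 C; B/G FRET substrate 2 h RT; fluorescence intensity read.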
In experiment [12] the target is 5-hydroxytryptamine receptor 2A (Homo sapiens) (UniProt P28223). The experiment can be described thus: 5-hydroxytryptamine receptor 2A (HTR2A) small molecule antagonists, cell-based qHTS assay (AID 1963586). Further: nearly all actives have a fitted effect of over 45% in size. The method in brief:
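Antagonist-mode intracellular calcium assay: DOI (4 nM) added after 5 min compound pre-incubation at room temperature to dye-loaded HTR2A-CHO cells. Fluorescence followed for 3 min, sampled every second.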

The target is the same in experiment [13]. The experiment is described as follows: 5-hydroxytryptamine receptor 2A (HTR2A) small molecule agonists, cell-based qHTS assay (AID 1963587). Further: nearly all actives have a fitted effect of over 30% in size. Put shortly:
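HTR2A-CHO cells, plated 18 h at 37 C/5% CO2, dye-loaded 1 h at 37 C; compounds in DMSO added by pin tool (agonist mode). Intracellular calcium flux read as kinetic fluorescence on FDSS over 2 min at 1 s intervals.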

For experiment [14], the target named is Muscarinic acetylcholine receptor M1 (Homo sapiens) (UniProt P11229). The experiment can be described thus: Cholinergic receptor muscarinic 1 (CHRM1) small molecule antagonists, cell-based qHTS assay (AID 1963588). Further: nearly all actives have a fitted effect of over 40% in size. Put shortly:
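CHRM1-CHO calcium-flux assay, antagonist mode. Cells were seeded 18 h, dye-loaded 1 h at 37 C and given compound for 5 min at RT, then acetylcholine was added at 50nM. FDSS fluorescence was read 3 min; 15 concentrations, three runs.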

The target is the same in experiment [15]. The experiment is described as follows: Cholinergic receptor muscarinic 1 (CHRM1) small molecule agonists, cell-based qHTS assay (AID 1963589). Further: nearly all actives have a fitted effect of over 35% in size. The method in brief:
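Human M1 in stable CHO line; 18 h plating, 1 h dye load 37 C; cpd added (agonist mode); Ca2+ fluorescence kinetic read, 1 s intervals; 15 conc, 3 runs.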

The nature of experiment [16]: cAMP Responsive Elements (CRE) small molecule antagonists, cell-based qHTS assay (AID 1963591; active means well fitted inhibition curve with a large enough effect in the signal ratio in the repeat runs, not every such curve was filed as active; the % refers to the signal ratio). The method in brief: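 Beta-lactamase reporter read by FRET substrate (LiveBLAzer B/G) after 2 h at room temperature. CRE-bla HEK293T cells had received compound plus 0.25 uM (final) NKH477 for 3 h at 37 °C.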
Experiment [17] addresses Beta-2 adrenergic receptor (Homo sapiens) (UniProt P07550). The experiment is described as follows: Adrenergic beta2 receptor (ADRB2) small molecule antagonists, cell-based qHTS assay (AID 1963592). Further: series mostly up to about 92 µM; nearly all actives have a fitted effect of over 50% in size. The method in brief:
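Cells (CHO, stable ADRB2 overexpression) incubated 18-20hr at 37C; compounds added from DMSO; agonist mix (1nM isoproterenol, 100uM IBMX, 25uM Ro-20-1724) added; 0.5hr RT; d2-cAMP and anti-cAMP-cryptate added; 1hr RT; 665/615 nm read.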

For experiment [18], the target named is D(2) dopamine receptor (Homo sapiens) (UniProt P14416). The experiment can be described thus: Dopamine D2 receptor (DRD2) small molecule agonists, cell-based qHTS assay (AID 1963594). Further: nearly all actives have a fitted effect of over 35% in size. Put shortly:
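HEK293 cells stably expressing DRD2 were cultured 24 h at 37 C, then given Ro20-1724 (0.1 mM final) and compounds for 10 min at room temperature. NKH477 (200nM) was then added for 30 min. cAMP was read by HTRF.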

For experiment [19] the target is unchanged. The experiment can be described thus: Dopamine D2 receptor (DRD2) small molecule antagonists, cell-based qHTS assay (AID 1963595; active means well fitted inhibition curve with a large enough effect in the signal ratio in the repeat runs, with a control signal flat; the % refers to the signal ratio). The method in brief:
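Human DRD2 antagonist qHTS measuring cAMP by HTRF. The cells are exposed to compound for 10 min, then to NKH477 (200 nM) and quinpirole (12 nM) for 30 min at RT, with Ro20-1724 (0.1 mM) present throughout.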

Experiment [20] can be described thus: cAMP Responsive Elements (CRE) small molecule agonists, cell-based qHTS assay (AID 1963590). The method in brief:
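HEK 293T CRE-bla, 2,000 cells/well, 18 h preincubation 37 C/5% CO2; cpds (DMSO) pinned, 3 h; LiveBLAzer B/G FRET substrate, 2 h RT.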

The text below walks through data of PubChem BioAssay (Tox21).

Values joined by “and” are separate entries in the source; they are usually repeats but may differ in a detail not shown here. Equal entries are not always repeated. Inconclusive results are not listed. Active and inactive are the calls of the source. Unless noted, the call rests on the fitted dose curve.

Chain of Beta-2 adrenergic receptor (Homo sapiens) (P07550 whole entry, looked up): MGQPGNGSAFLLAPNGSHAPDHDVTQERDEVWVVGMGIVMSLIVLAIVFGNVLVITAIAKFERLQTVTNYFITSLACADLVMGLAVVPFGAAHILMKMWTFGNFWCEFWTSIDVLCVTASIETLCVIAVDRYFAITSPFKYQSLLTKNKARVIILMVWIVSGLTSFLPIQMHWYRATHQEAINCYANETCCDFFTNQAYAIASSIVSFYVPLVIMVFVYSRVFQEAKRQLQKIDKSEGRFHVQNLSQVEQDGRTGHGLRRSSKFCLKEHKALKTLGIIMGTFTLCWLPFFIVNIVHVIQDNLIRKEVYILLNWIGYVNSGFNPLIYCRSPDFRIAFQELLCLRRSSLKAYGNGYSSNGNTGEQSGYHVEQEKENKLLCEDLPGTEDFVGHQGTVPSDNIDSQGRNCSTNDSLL
Chain of D(2) dopamine receptor (Homo sapiens) (P14416 whole entry, looked up): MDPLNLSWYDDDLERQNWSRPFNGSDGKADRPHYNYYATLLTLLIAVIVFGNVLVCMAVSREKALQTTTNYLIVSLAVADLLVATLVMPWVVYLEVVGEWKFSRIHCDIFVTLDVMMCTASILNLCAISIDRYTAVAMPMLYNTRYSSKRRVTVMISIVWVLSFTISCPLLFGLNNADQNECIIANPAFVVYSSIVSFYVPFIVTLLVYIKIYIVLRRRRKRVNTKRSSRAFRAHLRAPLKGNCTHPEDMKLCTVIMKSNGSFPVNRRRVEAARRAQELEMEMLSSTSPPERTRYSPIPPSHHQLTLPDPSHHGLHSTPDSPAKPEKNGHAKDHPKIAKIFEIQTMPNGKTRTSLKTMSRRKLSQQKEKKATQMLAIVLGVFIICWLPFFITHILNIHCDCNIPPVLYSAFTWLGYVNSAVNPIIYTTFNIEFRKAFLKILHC
Chain of Muscarinic acetylcholine receptor M1 (Homo sapiens) (P11229 whole entry, looked up): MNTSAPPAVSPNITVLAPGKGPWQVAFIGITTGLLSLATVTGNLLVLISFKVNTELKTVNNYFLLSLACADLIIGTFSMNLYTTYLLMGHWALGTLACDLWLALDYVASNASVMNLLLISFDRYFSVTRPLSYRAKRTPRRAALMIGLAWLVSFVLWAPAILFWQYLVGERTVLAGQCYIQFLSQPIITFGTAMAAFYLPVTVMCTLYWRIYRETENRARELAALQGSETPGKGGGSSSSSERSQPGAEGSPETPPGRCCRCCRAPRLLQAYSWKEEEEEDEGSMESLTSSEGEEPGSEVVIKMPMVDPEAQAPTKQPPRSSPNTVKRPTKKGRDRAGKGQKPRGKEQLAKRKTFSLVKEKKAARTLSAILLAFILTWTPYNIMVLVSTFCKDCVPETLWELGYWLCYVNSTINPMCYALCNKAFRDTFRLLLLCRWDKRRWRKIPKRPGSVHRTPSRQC
Chain of 5-hydroxytryptamine receptor 2A (Homo sapiens) (P28223 whole entry, looked up): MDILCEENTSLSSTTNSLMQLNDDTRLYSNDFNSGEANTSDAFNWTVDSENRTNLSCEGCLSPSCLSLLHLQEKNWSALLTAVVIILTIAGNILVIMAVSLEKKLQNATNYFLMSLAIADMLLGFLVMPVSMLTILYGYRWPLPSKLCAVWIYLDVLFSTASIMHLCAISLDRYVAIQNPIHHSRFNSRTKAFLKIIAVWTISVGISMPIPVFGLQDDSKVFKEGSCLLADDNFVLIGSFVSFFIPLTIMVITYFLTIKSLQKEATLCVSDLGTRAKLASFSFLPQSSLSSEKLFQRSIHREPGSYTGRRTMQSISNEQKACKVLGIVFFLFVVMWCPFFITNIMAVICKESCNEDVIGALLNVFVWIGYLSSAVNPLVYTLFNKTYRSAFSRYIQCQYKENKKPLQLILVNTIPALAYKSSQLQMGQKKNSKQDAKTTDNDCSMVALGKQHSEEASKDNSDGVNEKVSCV

Regarding `COc1ccc(O)cc1`, the Potency entry in experiment [1], in experiment [2], in experiment [3], in experiment [4], in [5] and in experiment [6] was “inactive” each time. Besides, the Potency entry in experiment [7], in [8], in experiment [9], in [10], in experiment [11] and in [12] was “inactive” each time. Besides, the Potency result in experiment [13], in experiment [14], in [15], in experiment [16], in experiment [17] and in experiment [18] was “inactive” throughout. Moreover, in [19], the Potency entry is “inactive”.
As to `CC(=O)CC(C)(C)O`, the Potency result in experiment [1], in experiment [2], in experiment [3], in experiment [4], in experiment [5] and in experiment [6] was “inactive” throughout. Further, the Potency result in experiment [7], in [8], in [9], in experiment [10], in experiment [11] and in experiment [12] was “inactive” in each case. Further, the Potency result in [13], in [14], in experiment [15], in [20], in experiment [16] and in [17] was “inactive” each time. Also, the Potency entry in experiment [18] and in experiment [19] was “inactive” throughout.
`CC(C)OC(=O)COc1ccc(Cl)cc1Cl`: the Potency result in [1], in experiment [2], in experiment [3], in experiment [4], in experiment [5] and in [6] was “inactive” in each case. Also, the Potency entry in [7], in experiment [8], in experiment [9], in experiment [10], in experiment [11] and in [12] was “inactive” each time. Further, the Potency entry in experiment [13], in [14], in experiment [15], in [17], in [18] and in experiment [19] was “inactive” throughout.
As to `CC(C)=CCCC(C)CCO` (stereo not given), the Potency result in [1], in experiment [2], in experiment [3], in [4], in [5] and in experiment [6] was “inactive” in each case. Moreover, the Potency entry in experiment [7], in experiment [8], in [9], in [10], in experiment [11] and in [12] was “inactive” throughout. Further, the Potency result in experiment [13], in [14], in [15], in experiment [20], in experiment [18] and in experiment [19] was “inactive” throughout.
On to `c1ccc2c(c1)ccc1cc3c(ccc4ccccc43)cc12`, for which the Potency result in experiment [1], in [3], in experiment [4], in experiment [5], in experiment [6] and in [7] was “inactive” in each case. Also, the Potency result in [8], in experiment [9], in experiment [10], in [11], in experiment [12] and in [13] was “inactive” in each case. For the same molecule, the Potency result in experiment [14], in experiment [15], in [20], in [16], in [18] and in experiment [19] was “inactive” throughout. In [2], the Potency was 17 µM (active) and 2.15 µM (active).
Consider `CCCCCCCC(=O)OCC(O)CO` (stereo not given), for which the Potency entry in [1], in experiment [2], in experiment [3], in experiment [4], in experiment [5] and in [6] was “inactive” in each case. Also, the Potency result in experiment [7], in [8], in experiment [9], in [10], in [11] and in experiment [12] was “inactive” throughout. For the same molecule, the Potency entry in experiment [13], in experiment [14], in [15], in experiment [16], in [17] and in experiment [18] was “inactive” each time.
With `Nc1nc2ccccc2[nH]1`, the Potency result in experiment [1], in [2], in experiment [3], in experiment [4], in experiment [5] and in experiment [6] was “inactive” each time. Besides, the Potency entry in experiment [7], in experiment [8], in experiment [9], in [10], in experiment [11] and in [12] was “inactive” throughout. Besides, the Potency entry in [13], in experiment [14], in experiment [15], in [20], in [17] and in experiment [18] was “inactive” each time. In addition, the Potency entry in experiment [19] is “inactive”.
Consider `COC(=O)CCCCC(=O)OC`, for which the Potency entry in experiment [1], in [2], in [3], in [4], in experiment [5] and in experiment [6] was “inactive” each time. The Potency result in experiment [7], in [8], in experiment [9], in experiment [10], in experiment [11] and in experiment [12] was “inactive” in each case. Also, the Potency entry in [13], in experiment [14], in experiment [15], in experiment [20], in experiment [16] and in experiment [17] was “inactive” in each case. The Potency result in experiment [19] is “inactive”.
In the case of `NC(=O)NC(N)=O`, the Potency entry in [1], in experiment [2], in [3], in experiment [4], in [5] and in experiment [6] was “inactive” each time. The Potency entry in experiment [7], in experiment [8], in experiment [9], in experiment [10], in experiment [11] and in experiment [12] was “inactive” throughout. In addition, the Potency result in experiment [13], in experiment [14], in experiment [15], in experiment [20], in experiment [16] and in experiment [17] was “inactive” in each case. Further, the Potency entry in experiment [18] and in experiment [19] was “inactive” in each case.
